Source: PubChem BioAssay AID652134 (The Scripps Research Institute Molecular Screening Center, 2013)
Hit rate of the full screen: of about 2,400 compounds, about 2,100 (88%) were called active.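 How the source made its calls: active means inhibition above the average of every tested compound plus 3 SD (cut at about 3.8% in these data); inactive means the rest.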 So high a share suggests a set chosen from earlier hits. Only a sample is shown.

Target: Nuclear receptor subfamily 0 group B member 1 (Homo sapiens) (UniProt P51843)
Assay: DAX1 (NR0B1) inhibitors relieving SF-1 repression, confirmation, cell-based, luminescence, HEK293T, full-length DAX-1, SF-1 activated StAR promoter (AID 652134);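 further: 0% = DAX-1 cells with DMSO and 100% = no DAX-1 control cells with DMSO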
Conditions: HEK293T StAR-promoter luciferase reporter, SF-1/DAX-1 repression; at 6.8 µM; hits give high values

Chain of Nuclear receptor subfamily 0 group B member 1 (Homo sapiens) (P51843 whole entry, looked up): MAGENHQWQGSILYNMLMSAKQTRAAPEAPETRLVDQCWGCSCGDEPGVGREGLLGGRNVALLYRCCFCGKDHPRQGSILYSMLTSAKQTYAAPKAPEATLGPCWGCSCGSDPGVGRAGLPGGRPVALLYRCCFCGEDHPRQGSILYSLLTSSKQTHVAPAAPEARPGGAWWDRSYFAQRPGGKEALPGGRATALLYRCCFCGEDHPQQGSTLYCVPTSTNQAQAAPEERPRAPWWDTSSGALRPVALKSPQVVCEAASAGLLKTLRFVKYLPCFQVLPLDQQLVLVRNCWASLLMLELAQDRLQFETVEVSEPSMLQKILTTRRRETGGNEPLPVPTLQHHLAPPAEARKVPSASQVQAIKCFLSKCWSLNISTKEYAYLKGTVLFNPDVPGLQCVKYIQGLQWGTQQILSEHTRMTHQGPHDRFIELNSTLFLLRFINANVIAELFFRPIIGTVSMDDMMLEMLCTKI

Structure (SMILES)	inhibition
COc1ccc(OCc2cc(C(=O)N3CCCC3)no2)c2ccccc12	6.33% (active)
CC(=O)Nc1cccc(C(=O)OCC(=O)c2ccc3c(c2)OCO3)c1	14.1% (active)
O=C(c1cnn2ccccc12)N1CCc2ccccc21	9.73% (active)
CN1OC[C@@H]2CN[C@H](c3ccc(-c4ccccc4)cc3)C[C@@H]21	8.84% (active)
CCCc1cc(C(=O)Nc2ccc(C(=O)OC)cc2)cs1	3.03% (inactive)
O=C(Nc1ccc(NC(=O)c2cccs2)cn1)c1ccco1	12.9% (active)
CN1CCN(c2ccc(NC(=O)c3ccc4c(c3)OCCO4)cc2Cl)CC1	6.62% (active)
CCC(=O)Nc1ccc(-c2ccc(N3CCCCC3)nn2)cc1	3.57% (inactive)
O=c1c2c(nc3n1CCCCC3)sc1c(O)cccc12	16.3% (active)
O=C(NCCc1c[nH]c2ccccc12)c1cc2ccccc2oc1=O	10.1% (active)
O=C(Nc1ccccc1)Nc1nc2ccccc2s1	14.6% (active)
CSCCC(NC(=O)c1ccco1)C(=O)Nc1cc(C)ccn1 (stereo not drawn)	12.7% (active)
COc1ccc2nc(-c3ccccn3)ccc2c1	12.2% (active)
CCOC(=O)c1c(S(=O)(=O)Nc2ccc(CN3CCC(C)CC3)cc2)c(C)n(C)c1C	4.2% (active)
c1ccc2[nH]c(-c3nc4ccccc4[nH]3)nc2c1	11.3% (active)
O=C(Nc1ccccc1)c1ccc2c(c1)OCCCO2	15.6% (active)
Cc1cc(N)n2nc(-c3ccc(C(C)(C)C)cc3)cc2n1	13.7% (active)
O=C(c1cc(-c2ccccc2O)on1)N1CCCC1	11.2% (active)
COc1ccc(CCOC2OC(CO)C(OC(=O)/C=C/c3ccc(O)c(OC)c3)C(O[C@H]3O[C@@H](C)[C@H](O)[C@@H](O)[C@H]3O)C2O)cc1O (stereo partly drawn)	2.5% (inactive)
CCc1ccc(NC2Nc3cc(C)nn3S2)cc1 (stereo not drawn)	10.6% (active)
Fc1ccc2cnc(-c3ccccc3)cc2c1	6.65% (active)
O=C(NCC1(N2CCCCC2)CCCCC1)c1ccc(NS(=O)(=O)c2ccc(F)cc2)cc1	9.71% (active)
Cc1cc(OCc2cc(C(=O)NCc3cc(C(C)C)no3)no2)cc(C)c1Cl	6.04% (active)
